Reference: PubChem BioAssay AID504894 (National Center for Advancing Translational Sciences (NCATS), 2011)
The campaign covered roughly 330,000 compounds. Fewer than 10 were called active. Calls follow the shape of the dose curve; as a rule, active = well fitted activation curve with a large enough effect; inconclusive = small, poorly fitted or top-dose-only effect, or another doubt; inactive = no such curve, though single readings can be large or run the other way. Only a sample is shown.

test: Activators of T cell receptors: qHTS campaign; conditions: primary human leukocytes, anti-CD3, IL-2 HTRF, 48 h; series mostly up to 9.22 µM
Text: Normally activation of naive T cells requires two signals. 1. A signal through the T cell receptor (TCR) which provides antigen specificity to the response. 2. Signals through co-stimulatory molecules, which are necessary for proliferation, survival and cytokine production. In the absence of co-stimulatory signals T cells are not effectively activated, and may even be rendered anergic or unresponsive to subsequent signaling. This lack of costimulation has been shown in multiple model systems to be a major factor in the limited strength and effectiveness of anti-tumor T cell responses. The goal of this project is to identify small molecule compounds that will stimulate T cell activation in the presence of TCR signaling but in the absence of co-stimulatory signals, thereby allowing activation of naive T cells in the absence of co-stimulation. Identification of such compounds would have clear experimental and clinical applications in instances where desirable antigen-specific immune responses are not generated due to a lack of co-stimulation, for example in the generation of anti-tumor responses. In collaboration between the National Cancer Institute and NIH Chemical Genomics Center, a high-throughput amenable screen was developed to discover small molecules that co-stimulate and activate human T cell receptors. The screen will be carried out using a novel homogeneous time resolved fluorescence energy transfer (HTRF) assay to measure production of the cytokine IL-2 by activated T cells and will be tested against the NIH Molecular Libraries Small Molecule Repository (MLSMR). NIH Chemical Genomics Center [NCGC] NIH Molecular Libraries Probe Centers Network [MLPCN] MLPCN Grant: MH090820-01 Assay Submitter (PI): Richard Hodes, National Cancer Institute, NIH
Primary human leukocytes are incubated with a-CD3 beads and compounds for 48 hr. The amount of secreted IL-2 is then assayed with a HTRF IL-2 kit. The presence of IL-2 cytokine captures the detection reagents and brings the a-IL-2-K and a-IL-2-d2 into close proximity. Upon excitation with 320nm light, the europium cryptate is capable of transferring energy to acceptor molecules within close proximity, resulting in acceptor molecule emission at 665nm.

outcome, inactive:
COc1cccc(CC(=NO)c2cccc(OC)c2)c1
CC(NC(=O)c1ccccc1)C(=O)Nc1ccccc1 (stereo not drawn)
COc1cc(/C=C/CNC[C@H]2O[C@@H](n3cnc(C(N)=O)n3)[C@H](O)[C@@H]2O)ccc1O
COc1cc2c(cc1OC)C(Cc1cc(OC)c(OC)cc1[N+](=O)[O-])=NCC2
Cc1ccc(-c2csc(C(C#N)=C(O)CN3CCN(C(=O)c4ccco4)CC3)n2)cc1
CN(C)c1ccc(CSc2ccccc2)cc1
COc1cc(C(=O)CCc2ccc3c(c2)OCO3)cc(OC)c1OC
O=c1[nH]c2c(c(=O)n1-c1ccccc1)CCO2
CN(C(=O)c1cccc(NC(=O)Cc2ccc(NC(=O)C3CCCN(C(=O)C4CCCC4)C3)cc2)c1)C1CCC1 (stereo not drawn)
CC(=O)c1cccc(-c2ccc(CN3C(CC(C)C)C(=O)N(Cc4cn(CC5CCCCC5)nn4)CCS3(=O)=O)cc2)c1 (stereo not drawn)
N#CCc1c[nH]c2ccc([N+](=O)[O-])cc12
O=c1c2ccccc2ncn1CCc1ccncc1
COc1cccc2c1C(=O)c1c(O)c3c(c(O)c1C2=O)CC(O)(C(C)=NNC(=O)c1ccc(Cl)c(Cl)c1)CC3OC1CC(N)C(O)C(C)O1 (stereo not drawn)
O=c1ccn([C@@H]2O[C@H](CNS(=O)(=O)c3cc4ccccc4s3)[C@@H](O)[C@H]2O)c(=O)[nH]1
CCCCN1CC(COCc2ccccc2)OCCS1(=O)=O (stereo not drawn)
COc1ccc(OC)c(Cc2cnc3nc(N)nc(N)c3c2C)c1
CCC1([N+](=O)[O-])COC(c2ccc(C(C)C)cc2)OC1 (stereo not drawn)
CC1C(C)N(C(=O)CCl)c2ccccc2N1C(=O)CCl (stereo not drawn)
OCC(O)C1OCOC(C(O)CO)C1O (stereo not drawn)
CC1=CC(=NNS(=O)(=O)c2ccc([N+](=O)[O-])cc2)CC(C)(C)C1
C#CCOCCOCCOCCNc1nc(N2CCOCC2)nc(N2CCN(C(=O)[C@H](Cc3ccc(O)cc3)n3cc(CCO)nn3)CC2)n1
COc1ccc(Cl)cc1C=CC=Nc1ccc(S(N)(=O)=O)cc1
O=C(O)C(CCc1ccccn1)c1ccccc1 (stereo not drawn)
COc1ccc(C(=O)Nc2cccc(/C=C(/CCC(=O)O)c3nc4ccccc4s3)c2)cc1
O=[N+]([O-])c1ccc(NS(=O)(=O)c2ccccc2)c(Cl)c1
OC(COc1ccccc1)CN1CCN(c2cccc(Cl)c2)CC1 (stereo not drawn)
COc1cc2c(cc1CNC[C@H]1O[C@@H](n3cnc(C(N)=O)n3)[C@H](O)[C@@H]1O)OCO2
CCc1nnc(NC(=O)c2cc(S(=O)(=O)N3CCN(CC)CC3)ccc2Cl)s1
O=C(NNc1nc(N2CCCC2)nc(N2CCCC2)n1)c1ccccc1
Nc1ccc2[nH]c(=S)sc2c1
CCCC(O)(c1ccccc1)C(c1ccccc1)c1ccccn1 (stereo not drawn)
COc1ccc(Cl)cc1C=CC=NNC(=O)c1ccncc1
COc1cccc2oc(CCc3ccccc3)cc(=O)c12
Nc1ccc2c(c1)C(O)c1ccc(Cl)cc1-2 (stereo not drawn)
COc1ccc(CNCCCNCc2ccc(OC)c(OC)c2)cc1OC
O=S(=O)(Nc1ccc2ccccc2c1)N1CCCCC1
C[C@@H]1NS(=O)(=O)c2cc(Cl)ccc2O[C@@H]1c1ccccc1
O=[N+]([O-])c1ccc(COc2ccccc2CN2CCOCC2)cc1
Cc1nc2ccccc2c(C(=O)O)c1-c1ccccn1
O=C1NC(=O)C(CCc2ccccc2)(c2ccccc2)N1 (stereo not drawn)
O=c1oc2ccccc2c(=O)c2ccccc12
c1ccc(C(=NNc2nc3ccccc3s2)c2ccccn2)cc1
Cc1ccc(OCCNC(=O)c2cccc(S(=O)(=O)N3CCN(Cc4ccccc4)CC3)c2)cc1
O=C(NCCc1ccccc1)c1c[nH]c2ccc(F)cc2c1=O
CNN/C(N=Cc1ccc([N+](=O)[O-])s1)=N\S(=O)(=O)c1cc(C)c(Cl)cc1SCc1ccccc1
O=C1OC(Cc2ccccc2)C(c2ccccc2)C1=O (stereo not drawn)
COc1ccc(S(=O)(=O)N2CCc3ccccc32)cc1C(=O)Nc1cc(S(C)(=O)=O)ccc1Cl
CN(O)C(=S)c1ccccc1
CC(C)C[C@H]1CN([C@@H](CC(C)C)CN2CCC[C@@H]2CN2C(=O)C(=O)NC[C@@H]2Cc2ccccc2)C(=O)C(=O)N1CCc1ccccc1
COc1cc(C2c3cc4c(cc3C(O)C3COC(=O)C23)OCO4)cc(OC)c1OC (stereo not drawn)
Cc1cc(C)c(C=NNc2nc3c([nH]2)c(=O)n(C)c(=O)n3C)c(C)c1
C#CCOCCOCCOCCNc1nc(N2CCN(C(=O)Cn3cc(CCO)nn3)CC2)nc(N2CCN(C(=O)[C@H](CCCCN)n3cc(CCCC)nn3)CC2)n1
C[C@]12CCC(=O)C=C1C=CC1C2CC[C@@]2(C)C1CC[C@@]21CCC(=O)O1 (stereo partly drawn)
CC(=O)Nc1ccc(C(=O)Nc2cc(S(=O)(=O)N3CCOCC3)ccc2N2CCOCC2)cc1
C=CC(=O)Nc1ccc(Nc2ccnc(Nc3ccc(N4CCN(C)CC4)cc3)n2)cc1
Cc1ccc(C)c(S(=O)(=O)N(C)c2ccc(OC(=O)C3CCN(C(=O)c4ccc(F)cc4)CC3)cc2)c1
Cc1c(NS(=O)(=O)c2cccc(C(=O)Nc3ccc(SC(F)F)cc3)c2)c(=O)n(-c2ccccc2)n1C
C[C@@H]1ON(C)[C@H]2C[C@H]3c4cc(N5CCN(C)CC5)ccc4CCN3C(=O)[C@@H]12
Cc1onc(-c2c(F)cccc2Cl)c1C(=O)Nc1cccc(S(=O)(=O)N2CCCCC2)c1
O=C(CC1Sc2ccccc2NC1=O)NNc1ccc(Cl)c(Cl)c1 (stereo not drawn)
CCC(=O)N1CCc2cc(Br)c(S(=O)(=O)NCCN3CCCCC3CC)cc21 (stereo not drawn)
CC(C)Cn1cnc2c(SCc3ccc(Cl)cc3)nc(N)nc21
O=C1NCC(c2ccccc2)(c2ccccc2)C(=O)N1
COC[C@@H]1NS(=O)(=O)c2ccc(Br)cc2O[C@H]1c1ccccc1
CN1CCC(N(C)C(=O)c2ccc(Cl)c(S(=O)(=O)Nc3ccc(Cl)cc3)c2)CC1
Cc1cc2c(cc1C)NC1(C[C@H]3CCC(=O)N4CC[C@@H](C1)[C@@H]34)C(=NC(C)(C)CC(C)(C)C)N2 (stereo partly drawn)
CN(C(=O)c1cccc(NC(=O)Cc2ccc(NC(=O)C3CCCN(C(=O)C4CC4)C3)cc2)c1)C1CC1 (stereo not drawn)
O=C1/C(=C\c2ccc(O)cc2)CCC1CNc1ccc(Cl)cc1 (stereo not drawn)
O=C1C2C3C=CC(C3)C2C(=O)N1c1ncc([N+](=O)[O-])s1 (stereo not drawn)
NNc1cccc(C=Cc2ccccc2)cc1=O
COc1ccc(-c2nnc(-c3ccc4ccccc4c3)o2)cc1
Cc1nc(N)sc1-c1ccccc1
NC(=O)C1(Nc2ccc(-c3ccccc3)cc2)CCCC1
CCN(CC)CCCN1C(=O)C(=O)/C(=C(/O)c2c(C)nc3ccccn23)C1c1ccc(C)o1 (stereo not drawn)
O=C1OC(Oc2ccc(Br)cc2)(c2ccccc2)c2ccccc21 (stereo not drawn)
CN(C)C(=S)N=c1ssc(=S)n1Cc1ccco1
CN(C(=O)c1cccc(NC(=O)Cc2cccc(NC(=O)C3CCCN(C(=O)C4CC4)C3)c2)c1)C1CCC1 (stereo not drawn)
O=C(NNC(=O)c1ccccc1O)c1ccccc1O
O=C1CC(c2ccccc2)C(=O)N2C(=O)CC(c3ccccc3)C(=O)N12 (stereo not drawn)
Nc1ccc2c(c1)C(=Cc1cccnc1)c1ccccc1-2
CC(=O)c1ccc(NC(=O)C(C)OC(=O)c2ccc(NS(=O)(=O)c3ccc4[nH]c(=O)[nH]c4c3)cc2)cc1 (stereo not drawn)
CCOc1ccccc1NC(=S)C(=C([O-])c1ccc2c(c1)OCCO2)[n+]1ccc(CC)cc1
O=C1C(Cl)=C(Oc2ccccc2)C(=O)c2ccccc21
CSc1ncnc2c1ncn2CC(=O)C1CCC2C3CCC4=CC(=O)CCC4(C)C3CCC12C (stereo not drawn)
O=S(=O)(O)c1cc2onnc2c2ccccc12
CCOC(=O)c1ccc2[nH]c(C)c(CN3CCN(C)CC3)c(=O)c2c1
COC1=CC(=O)OC(c2ccc(OC)cc2)C1 (stereo not drawn)
CCOC(=O)c1ccccc1OC(=O)Oc1ccccc1C(=O)OCC
COc1ccc(CCN2CC(C(=O)OCC(=O)NCc3ccccc3Cl)CC2=O)cc1OC (stereo not drawn)
O=C(CNC(=O)c1cc(S(=O)(=O)N2CCOCC2)ccc1N1CCCC1)Nc1ccc(F)c(F)c1
COc1cc2[nH]c(O)c(C=O)c2cc1OC
Cc1ccc(Nc2c(O)nc[nH]c2=O)cc1C
NC(=O)C1(Nc2ccc([N+](=O)[O-])cc2)CCCC1
O=C1COc2c1ccc(O)c2O
O=C(Cc1ccc(Cl)cc1)c1ccccc1
c1ccc2c(c1)OC1OC2Oc2ccccc21
CCc1ccc(C(=O)C(C)OC(=O)CN2C(=O)NC3(CCCC3)C2=O)cc1 (stereo not drawn)
CCOC(=O)C1CCCN(C(=O)Cn2ncc3c(=O)oc4ccc(C)cc4c32)C1 (stereo not drawn)
CC(=O)OCC1(O)CC23CCC4c5ccoc5CCC4(C)C2CCC1C3 (stereo not drawn)
CC(=O)CSc1nc(CCc2ccccc2)c(C#N)c(=O)[nH]1
CCN(CC)CCCC(C)n1c2nc(=O)[nH]c(=O)c-2nc2cc(Cl)ccc21 (stereo not drawn)
c1ccc(-c2c[nH]c(-c3ccccc3)c2)cc1
O=C(NCC1(N2CCCCC2)CCCCC1)c1cccc(S(=O)(=O)Nc2ccccc2Cl)c1
